# Test results from PubChem BioAssay.
# Where “and” joins values, the source holds several entries; their conditions need not be identical. Equal values may be shown once. Calls of active or inactive are those of the source. Unless noted, the rule behind the calls is not given here.
# Columns and labels:
# [1] = system: Aerobactin synthetase IucA (Klebsiella pneumoniae); experiment: IucA aerobactin synthetase inhibitors, biochemical, Tocris library, absorbance (AID 1345561); conditions: purified IucA enzyme assay, absorbance (OD) read-out; stronger effect = lower value;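 tested at 8 µM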;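 note: 100% = enzyme without compound and 0% = no enzyme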
# [2] = sensitizers of A549 cells to miR-34 induction, primary screen, imaging, A549 dox-inducible miR-34, nuclei and caspase counts (AID 1347080;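 active = compounds whose cell count with miR-34 switched on is under 0.7 times the count with it off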); conditions: A549 miR-34 inducible, Hoechst nuclei count, 48 h
# [3] = viability rescue of complex I mutant cybrids, primary screen, cell-based, galactose medium, ATP luminescence (AID 1645843;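 active = z-score of at least 1.8 in each of two replicates, scored against plate mean and spread of sample wells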;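 note: positive z means more ATP and so rescue of galactose-driven cybrid death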); conditions: complex I mutant cybrid cells, 72 h, stronger effect = higher value
# [4] = LFS_MB_P medulloblastoma growth inhibition, cell-based, chromothripsis tumors, cisplatin or BGB combos (AID 1671449; in the data active = inhibition above about 80%;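 note: cells exposed for 96 hours; 0% = vehicle DMSO and 100% = killing by high DMSO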); conditions: LFS_MB_P medulloblastoma cells
# [5] = HDN33 neuroblastoma growth inhibition, cell-based, chromothripsis tumors, cisplatin or BGB combos (AID 1671450; in the data active = inhibition above about 80%;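 note: cells exposed to compound for four days; 0% = vehicle DMSO and 100% = cell killing by high DMSO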); conditions: HDN33 neuroblastoma cells, stronger effect = higher value
# [6] = ICB984 medulloblastoma cell growth inhibition, synergistic combos for chromothripsis tumors, cisplatin or BGB combos (AID 1671451); conditions: ICB984 medulloblastoma cells, drug combinations, stronger effect = higher value;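 note: cells exposed for 96 hours before readout; 0% = vehicle DMSO and 100% = killing by high DMSO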
# [7] = HTB85 osteosarcoma cell growth inhibition, synergistic combos for chromothripsis tumors, BGB or cisplatin IC20 combos (AID 1671453; in the data active = inhibition above about 80%;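 note: cells exposed for 96 hours before readout; 0% = vehicle DMSO and 100% = high DMSO killing control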); conditions: HTB85 osteosarcoma cells, drug combinations, stronger effect = higher value
# [8] = liver-stage malaria parasite growth inhibition, primary screen, cell-based, HepG2, luciferase luminescence, HepG2 viability (AID 624349; in the data active = parasite load remaining mostly below about 12%, no sharp cut-off; inactive = mostly above about 10%;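 note: 100% = mean of DMSO negative control wells on the same plate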); conditions: P. berghei liver stage in HepG2, luciferase luminescence, concentration not given here; parasite load remaining: stronger effect = lower value; viability: measured here: HepG2 viability without parasites
# [9] = stronger effect = lower value, cell number ratio, induced over uninduced
# [10] = measured here: relative caspase fold change +Dox/-Dox
# [11] = measured here: total cells with miR-34 induction, stronger effect = lower value
# [12] = measured here: total cells without miR-34 induction
structure (smiles),measurement,setting,value
O=c1[nH]cnc2ccccc12,remaining activity,[1],102% (inactive)
same,fold change,[2]; [9],0.942 (inactive)
same,fold change,[2]; [10],1.88
same,cell count,[2]; [11],8900
same,cell count,[2]; [12],9450
same,z-score,[3],-0.085 (inactive)
same,inhibition,"[4]; at 0.5 µM, stronger effect = higher value",-17.1% (inactive)
same,inhibition,"[4]; measured here: combination with BGB IC20, at 0.005 µM",-35.2%
same,inhibition,"[4]; measured here: combination with BGB IC40, at 0.005 µM",-30.5%
same,inhibition,"[4]; measured here: combination with BGB IC40, at 0.05 µM",-20.2%
same,inhibition,"[4]; measured here: combination with cisplatin, at 0.5 µM, stronger effect = higher value",-41%
same,inhibition,"[4]; measured here: combination with cisplatin, at 5 µM, stronger effect = higher value",-52.6%
same,inhibition,"[5]; BGB combo, at 5 µM",-24.4%
same,inhibition,[5]; at 0.5 µM,-4.24% (inactive)
same,inhibition,"[5]; cisplatin combo, at 5 µM",7.34%
same,inhibition,"[5]; measured here: with BGB IC20 combination, at 0.5 µM",2.06%
same,inhibition,"[5]; measured here: with cisplatin IC20 combination, at 0.5 µM",-23.5%
same,inhibition,"[5]; single agent, at 5 µM",3.32%
same,inhibition,"[6]; BGB IC20 combo, at 0.005 µM",-9.29%
same,inhibition,"[6]; BGB IC40 combo, at 0.005 µM",-31.8%
same,inhibition,"[6]; BGB IC40 combo, at 0.05 µM",-19.2%
same,inhibition,[6]; at 0.5 µM,-16.4% (inactive)
same,inhibition,"[6]; cisplatin combo, at 0.05 µM",-23.5%
same,inhibition,"[6]; cisplatin combo, at 0.5 µM",-12.5%
same,inhibition,"[6]; cisplatin combo, at 5 µM",-22.5%
same,inhibition,"[6]; measured here: 5 uM single agent, at 5 µM",-4.22%
same,inhibition,[7]; at 0.5 µM,-3.81% (inactive)
same,inhibition,"[7]; measured here: with BGB IC20, at 0.5 µM",-2.72%
same,inhibition,"[7]; measured here: with BGB IC20, at 5 µM",7.21%
same,inhibition,"[7]; measured here: with cisplatin IC20, at 0.5 µM",2.1%
same,inhibition,"[7]; measured here: with cisplatin IC20, at 5 µM",-54.4%
same,inhibition,"[7]; single agent, at 5 µM",-7.3%
CCC1(c2ncc[nH]2)Cc2ccccc2O1 (stereo not drawn),remaining activity,[1],118% (inactive)
same,fold change,[2]; [9],0.963 (inactive)
same,fold change,[2]; [10],0.89
same,cell count,[2]; [11],9330
same,cell count,[2]; [12],9690
same,z-score,[3],0.05 (inactive)
CC[C@H](CO)Nc1nc(NCc2ccc(-c3ccccn3)cc2)c2ncn(C(C)C)c2n1,parasite load remaining,[8],135% (inactive)
same,viability,[8],85.7%
same,remaining activity,[1],108% (inactive)
same,fold change,[2]; [9],1.16 (inactive)
same,fold change,[2]; [10],0.699
same,cell count,[2]; [11],1900
same,cell count,[2]; [12],1650
same,z-score,[3],-0.89 (inactive)
O=C(CCCc1ccc(-c2ccccc2F)cc1)Nc1ccc(O)cc1,parasite load remaining,[8],21.2% (inactive)
same,viability,[8],102%
same,remaining activity,[1],95.9% (inactive)
same,fold change,[2]; [9],1.05 (inactive)
same,fold change,[2]; [10],1.19
same,cell count,[2]; [11],2340
same,cell count,[2]; [12],2220
same,z-score,[3],-0.66 (inactive)
COc1cc2c(cc1C(F)(F)F)N(C(=O)Nc1cc(F)cc(-c3cccnc3)c1)CC2,remaining activity,[1],97.1% (inactive)
same,fold change,[2]; [9],0.848 (inactive)
same,fold change,[2]; [10],0.948
same,cell count,[2]; [11],5790
same,cell count,[2]; [12],6820
same,z-score,[3],-0.61 (inactive)
CC1=C(/C=C/C(=C/C=C/C(C)=C/C(=O)O)c2ccc(C)cc2)C(C)(C)CCC1,remaining activity,[1],105% (inactive)
same,fold change,[2]; [9],0.936 (inactive)
same,fold change,[2]; [10],1.77
same,cell count,[2]; [11],6950
same,cell count,[2]; [12],7420
same,z-score,[3],0.99 (inactive)
O=C(O)/C=C1\CCCc2ccccc2C1O (stereo not drawn),remaining activity,[1],103% (inactive)
same,fold change,[2]; [9],0.917 (inactive)
same,fold change,[2]; [10],0.874
same,cell count,[2]; [11],8860
same,cell count,[2]; [12],9660
same,z-score,[3],-0.145 (inactive)
CCN(CC)CCCCN1c2ccccc2Oc2ccc(Cl)cc21,parasite load remaining,[8],45.6% (inactive)
same,viability,[8],112%
same,remaining activity,[1],88.2% (inactive)
same,fold change,[2]; [9],1.24 (inactive)
same,fold change,[2]; [10],0.706
same,cell count,[2]; [11],276
same,cell count,[2]; [12],224
same,z-score,[3],-0.7 (inactive)
CC(C)C1C2CCC(C2)C1N (stereo not drawn),remaining activity,[1],119% (inactive)
same,fold change,[2]; [9],0.973 (inactive)
same,fold change,[2]; [10],0.597
same,cell count,[2]; [11],9360
same,cell count,[2]; [12],9620
same,z-score,[3],-0.42 (inactive)
C=CC(=O)c1ccc2ccccc2c1,remaining activity,[1],118% (inactive)
same,fold change,[2]; [9],0.911 (inactive)
same,fold change,[2]; [10],1.23
same,cell count,[2]; [11],8570
same,cell count,[2]; [12],9410
same,z-score,[3],-0.58 (inactive)
N#C/C(=C\c1ccc(O)c(O)c1)C(N)=O,remaining activity,[1],122% (inactive)
same,fold change,[2]; [9],0.887 (inactive)
same,fold change,[2]; [10],1.74
same,cell count,[2]; [11],9080
same,cell count,[2]; [12],10200
same,z-score,[3],-0.47 (inactive)
C#CCN1C(C)=C(C(=O)OC)C(c2cccc([N+](=O)[O-])c2)C(C(=O)OCC)=C1C (stereo not drawn),remaining activity,[1],122% (inactive)
same,fold change,[2]; [9],0.951 (inactive)
same,fold change,[2]; [10],0.816
same,cell count,[2]; [11],7120
same,cell count,[2]; [12],7490
same,z-score,[3],-0.3 (inactive)
Nc1ccc(-c2cccc3c(=O)cc(N4CCOCC4)oc23)cc1,parasite load remaining,[8],43.6% (inactive)
same,viability,[8],83.4%
same,remaining activity,[1],104% (inactive)
same,fold change,[2]; [9],0.901 (inactive)
same,fold change,[2]; [10],1.45
same,cell count,[2]; [11],3870
same,cell count,[2]; [12],4300
same,z-score,[3],4.44 (active)
NS(=O)(=O)c1cccc2c1c([N+](=O)[O-])cc1nc(O)c(O)nc12,remaining activity,[1],120% (inactive)
same,fold change,[2]; [9],1.03 (inactive) and 0.923 (inactive)
same,fold change,[2]; [10],1.03 and 0.947
same,cell count,[2]; [11],11000 and 9080
same,cell count,[2]; [12],10700 and 9830
same,z-score,[3],0.68 (inactive) and 0.65 (inactive)
CNC(=O)[C@H]1O[C@@H](n2cnc3c(NCc4cccc(I)c4)ncnc32)[C@H](O)[C@@H]1O,remaining activity,[1],116% (inactive)
same,fold change,[2]; [9],0.865 (inactive)
same,fold change,[2]; [10],0.723
same,cell count,[2]; [11],8280
same,cell count,[2]; [12],9570
same,z-score,[3],2.99 (active)
Cc1ccc(NC2=CC(=O)c3sc(C)nc3C2=O)cc1,parasite load remaining,[8],21% (inactive)
same,viability,[8],105%
same,remaining activity,[1],117% (inactive)
same,fold change,[2]; [9],0.814 (inactive)
same,fold change,[2]; [10],0.845
same,cell count,[2]; [11],1060
same,cell count,[2]; [12],1300
same,z-score,[3],-0.705 (inactive)
COc1[nH]c2ccc(F)cc2c1C(=O)OCC1CCN(CCNS(C)(=O)=O)CC1,remaining activity,[1],110% (inactive)
same,fold change,[2]; [9],0.927 (inactive)
same,fold change,[2]; [10],0.654
same,cell count,[2]; [11],8220
same,cell count,[2]; [12],8880
same,z-score,[3],-0.185 (inactive)
